In the library only some 3.2% were active in any assay of this set; here they are far more common.
TcdB GH inh – blocks C. difficile toxin B glycohydrolase activity; P18177; 0.24% of 350,000 active; inhibition, % at 9.99 µM; TcdB glycohydrolase enzymatic assay, plate reader; in the data active = inhibition above about 10%
PrPC surface inh – reduces human prion protein on the cell surface | cell surface PrPC, TR-FRET read-out | P04156 | 0.43% of 370,000 active | inhibition, % at 13.8 µM; in the data active = inhibition above about 24%; also: 0% = median of the test wells and 100% = reference compound wells
GDH-TPI counter – inhibits GDH-TPI coupling enzymes, artifact for Mtb FBA screen; GDH-TPI coupled enzyme counterscreen, NADH absorbance; inhibition, % at 4.8 µM; 1.2% of 360,000 active; AID 588335; in the data active = inhibition above about 30%;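 also: 0% = DMSO wells and 100% = wells lacking the enzyme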
FBA Mtb inh – inhibits M. tuberculosis FBA enzyme; inhibition, % at 1 µM; 2.3% of 360,000 active; AID 588726; purified M. tuberculosis FBA, fluorescence read-out; in the data active = inhibition above about 27%;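 also: 0% = vehicle and 100% = reference inhibitor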
Target sequence (P9WQA3 whole entry, looked up): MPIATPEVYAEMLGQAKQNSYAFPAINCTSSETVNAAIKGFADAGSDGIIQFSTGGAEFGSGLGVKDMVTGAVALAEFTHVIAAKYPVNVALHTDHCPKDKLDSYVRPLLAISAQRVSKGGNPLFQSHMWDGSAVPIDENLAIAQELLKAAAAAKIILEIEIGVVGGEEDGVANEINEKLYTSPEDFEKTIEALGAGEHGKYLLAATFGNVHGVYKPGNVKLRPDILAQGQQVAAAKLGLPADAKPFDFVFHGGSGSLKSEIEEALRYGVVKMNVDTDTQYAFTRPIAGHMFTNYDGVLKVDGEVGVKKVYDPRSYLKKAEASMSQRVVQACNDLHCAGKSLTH
Yp Topo-I inh – Y. pestis Topo-I inhibition via cleavage products; 0.064% of 360,000 active; Y. pestis Topo-I cleavage product accumulation, plate reader; activity, % at 10 µM; AID 504884; in the data active = activity above about 50%, passing the limit was not always enough
* = called active by the depositor; x = not tested or not shown; + = active, no number.

SMILES	TcdB GH inh	PrPC surface inh	GDH-TPI counter	FBA Mtb inh	Yp Topo-I inh
CC(=O)Cc1nsc(NC(=O)c2ccc(-c3cccc(Cl)c3)o2)n1	1	4	61*	4	1
CC(=O)Nc1ccc(N=Nc2ccccc2)cc1	x	-15	36*	-4	3
COc1ccc(C=NNC(=O)NN=Cc2ccc(OC)c(OC)c2)cc1OC	-2	0	48*	2	-3
CN1C=CC(=CC=C2C=CC(=O)C=C2)C=C1	27*	-29	19	-5	-4
C/C=C/c1ccc2c(c1)O[C@@H](CN(C)C(=O)NCCC)[C@H](C)CN([C@H](C)CO)S2(=O)=O	3	x	x	x	x
Cc1noc(C)c1NC(=O)Nc1ccc2c(c1)C(=O)N([C@@H](C)CO)C[C@H](C)[C@H](CN(C)C(=O)Nc1ccc3c(c1)OCO3)O2	-2	x	x	x	x
C[C@@H]1CN([C@@H](C)CO)C(=O)c2cc(NC(=O)c3ccncc3)ccc2O[C@@H](C)CCCCO[C@@H]1CN(C)C(=O)C1CCCCC1	1	x	x	x	x
CO[C@@H]1CN(C)C(=O)c2cc(NC(=O)c3cccc(F)c3)ccc2OC[C@H](C)NC[C@H]1C	-2	x	x	x	x
CC(=O)Oc1ccc2ccc(=O)oc2c1	1	-4	9	+	-5
CCc1cc(=O)oc2c(CN3CCN(C)CC3)c(O)c(Cl)cc12	x	9	44*	+	4
C=CCNC(=O)CSc1n[nH]c(-c2cc(Cl)ccc2OC)n1	-1	-2	-1	0	7
CCCc1c(O)c2ccccc2n(-c2ccccc2)c1=O	x	-1	14	45*	-2
O=C(Nc1ncc2c(n1)-c1ccccc1CC2)C1CC1	0	6	-3	1	-1
COc1ccc2[nH]c(C(=O)Nc3ncc(C)cc3Br)cc2c1	-1	8	-3	6	-4
O=C(C[C@H]1C[C@H]2c3cc(NC(=O)C4CCC4)ccc3O[C@H]2[C@@H](CO)O1)NCc1cccc(F)c1	-2	x	x	x	x
CCN(CC)c1ccc(/C=N/NC(=O)Cc2cccs2)c(O)c1	x	4	38*	0	4
C[C@@H]1CN([C@@H](C)CO)C(=O)c2cc(NS(=O)(=O)c3ccccc3)ccc2O[C@H]1CN(C)S(=O)(=O)c1cccs1	1	x	x	x	x
Cc1c(C(=O)OCC(=O)N2CCCC(C)C2)oc2ccccc12 (stereo unspecified)	3	3	-7	6	14
Cc1ccc(S(=O)(=O)Nc2ccc3c(c2)C(=O)N([C@H](C)CO)C[C@@H](C)[C@H](CN(C)C(=O)NC2CCCCC2)OCCCC[C@@H](C)O3)cc1	0	x	x	x	x
Cn1c(=O)c2[nH]c(C=Cc3ccc4c(c3)OCO4)nc2n(C)c1=O	1	1	31*	6	1
CC(C)C#Cc1cnc2c(c1)C(=O)N([C@H](C)CO)C[C@@H](C)[C@@H](CN(C)C(=O)c1cnccn1)O2	-1	x	x	x	x
Cc1noc(C)c1NC(=O)N(C)C[C@H]1Oc2c(NC(=O)Nc3ccc4c(c3)OCO4)cccc2C(=O)N([C@@H](C)CO)C[C@H]1C	-1	x	x	x	x
COCCNc1nc(NCCCN2CCCC2=O)c2sc(-c3ccccc3)cc2n1	7	-4	31*	16	-2
C[C@@H]1CN([C@@H](C)CO)C(=O)c2cc(NC(=O)Nc3cccc4ccccc34)ccc2O[C@@H]1CN(C)C(=O)Nc1ccc(F)cc1	0	x	x	x	x
Cc1ccc(C(=O)COC(=O)c2cc(=O)[nH]c3ccccc23)cc1	11*	6	-3	1	-10
SMILES	TcdB GH inh	PrPC surface inh	GDH-TPI counter	FBA Mtb inh	Yp Topo-I inh
CCC1OC23CCCCC2C(C#N)(C(=N)O3)C1(C#N)C#N (stereo unspecified)	x	-13	13	58*	5
Cn1c2ccccc2c2cc(/C=N/NC(=O)c3ccc(N)cc3)ccc21	1	5	36*	15	-11
CC1=CN2C(=NC(=O)CC2(C)C(=O)N(CC(=O)NC2CCCC2)c2ccccc2C)C=C1 (stereo unspecified)	x	-2	-4	147*	-3
CCCNC(=O)C[C@H]1C[C@@H]2c3cc(NS(=O)(=O)c4cccc(OC)c4)ccc3O[C@@H]2[C@H](CO)O1	-2	x	x	x	x
COc1ccc(-c2cc(=NC(CC(C)C)C(=O)O)c3cc(C)ccc3o2)cc1 (stereo unspecified)	x	-8	23	+	-7
O=C(/C=C/c1ccccc1)Nc1cccnc1Cl	16*	0	4	0	-1
CC1=C(C(=O)Nc2ccc(F)cc2)C(c2ccncc2)C2=C(CCCC2=O)N1 (stereo unspecified)	x	-1	13	4	-6
CC(Sc1ccccn1)C(=O)Nc1ccc2c(c1)OCCO2 (stereo unspecified)	1	6	-2	0	2
C[C@H]1CN([C@@H](C)CO)C(=O)c2cccc(NC(=O)c3ccc(-c4nccs4)cc3)c2O[C@@H]1CN(C)CC1CCCCC1	0	x	x	x	x
Cc1[nH]c2nc3ccccc3n2c(=O)c1CCC(C)C	x	x	5	-3	3
O=C1CCCc2sccc2N1	0	-2	-2	-4	6
Cc1noc(NS(=O)(=O)c2ccc(NC(=O)/C=C/c3ccccc3)cc2)c1C	-1	-18	8	-1	2
COCC(=O)N1CC[C@H]2[C@@H]1c1cc(-c3ccc(OC)cc3)ccc1N(C)[C@H]2CO	14*	x	x	x	x
O=C(CNC(=O)c1ccncc1)N/N=C/c1ccc(O)cc1O	-8	-7	39*	0	-3
COc1ccc(/C(O)=C/C(=O)C(=O)Nc2c(C)n(C)n(-c3ccccc3)c2=O)cc1	x	1	34*	-2	3
C=CCN(CC=C)c1nc2ccccc2nc1C(C#N)C(=O)OCCOC (stereo unspecified)	x	-23	-6	57*	23
Cc1[nH]n(-c2ccc([N+](=O)[O-])cc2)c(=O)c1C=NCCc1c(C)[nH]c2ccccc12	x	1	31*	-2	-7
CCc1ccc(N2C=C(C(=O)OC)C(c3ccccc3F)C(C#N)=C2N)cc1 (stereo unspecified)	0	2	x	x	x
COc1cccc(/C=C2\SC(=O)N(CC(=O)NCCCn3ccnc3)C2=O)c1	0	-17	24	5	4
CCCc1cc(-c2n[nH]c(C(=O)OCC)c2-c2cscn2)c(O)cc1O	22*	-8	12	2	17
Cc1cc(NC(=O)CSc2nc(C3CCCCC3)nc3ccccc23)no1	x	14	9	1	28
COc1ccc(/C=N/NC(=O)c2ccc(COc3ccccc3Cl)o2)cc1	-4	5	25	1	-1
Cc1ccc(S(=O)(=O)N(C)C[C@@H]2OCCCC[C@@H](C)Oc3ccc(NS(C)(=O)=O)cc3C(=O)N([C@H](C)CO)C[C@@H]2C)cc1	0	x	x	x	x
O=C1N/C(=N/O)S/C1=C/c1cccnc1	0	-4	11	3	3
Cn1cncc1C#Cc1ccc2cc(C(C)(C)O)oc(=O)c2c1	0	-19	31*	14	-4
COc1ccc(-c2cc(=Nc3ccccc3)c3cc(C)ccc3o2)cc1	0	3	-1	+	13
